Experimental findings from the supplement of paper PMC10338343 are described below.

± gives the standard deviation. Where only a bound is given, the exact number is not on record here.
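Also: 1 nM active piRISC with 0.1 nM target library at 33 °C single turnover.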

One assay relates to MILI (PIWIL2) piRISC loaded with L1MC piRNA (26 nt). Put plainly: pre-steady-state target cleavage rate (min^-1); guide: L1MC piRNA 5'p-UAACUAAAUACUAUGCAAGCUGUAGG; MIWI and MILI are mouse PIWI proteins and EfPiwi is from a freshwater sponge; tags in brackets are library labels; higher = faster piRNA-guided slicing of the target. Particulars: auxiliary factor: 500 nM mouse GTSF1. The procedure, abridged:
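The pre-steady-state cleavage rate was derived from a burst-and-steady-state fit of Cleave-'n-Seq data. For these assays, 1 nM active affinity-purified piRISC loaded with a single synthetic guide was mixed with […] a transcribed, DNA-blocked target RNA library in HEPES–potassium acetate buffer at 33 °C, with or without 500 nM GTSF1 partner protein, for 0–8 or 0–960 min. Sequencing counts of uncleaved targets were normalised to depth and to weakly complementary targets, and k3 was capped at 0.0001 min^-1 after three trials were pooled.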
UCCUGGAUGUGCUUGCAUAGUUUAUAGUUA: the “pre-steady-state target cleavage rate” value came out at 0.00502 ± 0.0041.
Regarding UCCUGGAUGUCCUACCAUAGUAUUUAGUUA, the “pre-steady-state target cleavage rate” value was found to be 0.0632 ± 0.015.
In the case of UCCUGGAUGAGCUUGCAUAGUAUAUAGAUA, the “pre-steady-state target cleavage rate” value is 0.019 ± 0.0076.
Turning to UCCUGGAUCUCGUUGCAUAGUAUUUUCAAA, the “pre-steady-state target cleavage rate” value was found to be 0.0482 ± 0.013.
On to UCCUGGAUGAGCUUGCUUAGUAUUUACAAA, for which the “pre-steady-state target cleavage rate” value was 0.0262 ± 0.011.
As for UCCUGGAUGUCGAAGCAUAGUACUUAGUUA, the “pre-steady-state target cleavage rate” value was determined as 0.00746 ± 0.0031.
UCCUCCUACAGCUUCCAUAGUAAUUAGUUA: the “pre-steady-state target cleavage rate” value was 0.0149 ± 0.0069.
Consider UCCUGGAUGUGCUUGCAUUGUAUUUAGUAA, for which the “pre-steady-state target cleavage rate” value came out at 0.0856 ± 0.015.
Consider UCCUGGUACAGCUUGCAUAGUAUUUACUAA, for which the “pre-steady-state target cleavage rate” value was 0.0179 ± 0.0081.
For the sequence UCCUGGAACAGCUUGCAUAUAUUUAGUUA, the “pre-steady-state target cleavage rate” value came to 0.0331 ± 0.0059.
On to “UCCUGGAUGUCGAACCAUAGUAUUAUCAAA [g7:g15:cont:t1A]”, for which the “pre-steady-state target cleavage rate” value was < 0.0001.
With UCCUGCUACAGCUUGCAUAGUUUUUAGAAA, the “pre-steady-state target cleavage rate” value is 0.0163 ± 0.0061.
UCCUGGUACAGCUUGCAUUGUAUUAAGUUA: the “pre-steady-state target cleavage rate” value was 0.0503 ± 0.011.
Take UCCUGGUUCAGCUUGCAUAGUAUUUACAAA: the “pre-steady-state target cleavage rate” value worked out at 0.0698 ± 0.021.
Turning to UCCUGCUACAGCUUGCAUAGAUUUUAGUUA, the “pre-steady-state target cleavage rate” value was 0.0475 ± 0.0083.
For the sequence UCCUGGAUCAGCUUGCAUAGUAUUAUCAAA, the “pre-steady-state target cleavage rate” value was 0.0975 ± 0.021.
As to UCCUCCUACAGCUUGCAUACAUUUUAGUUA, the “pre-steady-state target cleavage rate” value was 0.00509 ± 0.0039.
For the sequence UCCUGGAUCAGCUUGCAUAGAAUAUAGUUA, the “pre-steady-state target cleavage rate” value is 0.042 ± 0.012.
Turning to UCCUGGAUCAGCUUGCAAUCUAUUUAGUUA, the “pre-steady-state target cleavage rate” value came to 0.0116 ± 0.0035.
Turning to UCCUGGUACAGCUUGCAAAGUAUUUAGAAA, the “pre-steady-state target cleavage rate” value is 0.0181 ± 0.0094.
UCCUGGAUGUCCUUGGAUAGUAUUUACUUA: the “pre-steady-state target cleavage rate” value is 0.014 ± 0.005.
For the sequence UCCUGGAUGAGCUUGCAUAGUAUUAUGAAA, the “pre-steady-state target cleavage rate” value was found to be 0.00473 ± 0.0045.
For the sequence UCCUGGAUGUCGAUGCCAUAGUAUUUAGUUA, the “pre-steady-state target cleavage rate” value was determined as 0.00491 ± 0.0034.
Take UCCUGGAUGAGCUUGCAAAGUUUUUAGUUA: the “pre-steady-state target cleavage rate” value came out at 0.00724 ± 0.004.
Consider UCCUGGAUGUGCUUGCCAUAGUAUUUAGUUA, for which the “pre-steady-state target cleavage rate” value is 0.014 ± 0.0071.
With UCCUGGAUGUGCUUGCAUAGUAUUUCAGUUA, the “pre-steady-state target cleavage rate” value amounted to 0.0278 ± 0.01.
As to UCCUCCUACAGCUUGCAUUCUAUUUAGAAA, the “pre-steady-state target cleavage rate” value came to 0.0122 ± 0.0056.
On the same count and under the same terms, then UCCUGGAUCAGCUUCGUUAGUAUUUAGUAA, with 0.02 ± 0.0056.
Still for that read-out and setting: then UCCUGGAACAGCUUGCAUAGUUUUAGUUA, with 0.0123 ± 0.0053.
The same measure, in the same setting: then UCCUGGAACUGCUUGCAUAGUAUUUAGAUA, with 0.123 ± 0.023; and UCCUGGAUCAGCUUGCAUAGUAUUUCAGUUA, with 0.162 ± 0.028.
As for UCCUCCUACAGCUUGGUAAGUAUUUAGUAA, the “pre-steady-state target cleavage rate” value was 0.155 ± 0.025.
Same read-out and setting: then UCCUCCUACACGUUGCAUAGUAUUUACAAA, with 0.062 ± 0.019.
In the case of UCCUGGAUGUGCUUGCUUAGUAUUUUGUUA, the “pre-steady-state target cleavage rate” value was 0.0645 ± 0.017.

Staying with this assay, now noted: auxiliary factor: none (no GTSF1).
In the case of UCCUGGAUGUCGAACGUUAGUAUUUAGUGUA, the “pre-steady-state target cleavage rate” value was < 0.0001.
Take UCCUGGAUGUCGAACGUAUGUAUUUCAGUUA: the “pre-steady-state target cleavage rate” value is < 0.0001.
The same measure, in the same setting: then UCCUGGAUCAGCAACCAUAGUAUUUACAAA, with < 0.0001; and UCCUGGAUGUCGAACGUUAGUAUAUUGUUA, with < 0.0001.
UCCUGGAUGUCGAACGUAUCUAUAAAGUUA: the “pre-steady-state target cleavage rate” value was < 0.0001.
On to UCCUGGAUGUCGUUCCAAAGUAUUUAGUUA, for which the “pre-steady-state target cleavage rate” value was < 0.0001.
